Results published in PubChem BioAssay (EPA / NIEHS).
Inconclusive results are not listed. Activity calls are given as the source filed them. Rule for the calls, unless noted: active = hit-call score of the fitted dose curve at least 0.9, where 1 is the maximum; inactive = score below 0.9.

How the values were obtained:
[1] = CCTE_Mundy_HCI_Cortical_NOG_NeuriteCount: CCTE's Neurite Outgrowth Assay in rat cortical cells for Neurite Count, Mundy Lab (AID 2284212);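 note: cells fixed about two days after chemical exposure began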
Summary of the method: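 Rat cortical primary cells; compound added 2 h post-plating, 1/10 dilution of working solution. Anti-betaIII-tubulin/AF488 ICC; ArrayScan neurite count vs DMSO.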

[2] = CCTE_Mundy_HCI_Cortical_NOG_NeuriteLength: CCTE's Neurite Outgrowth Assay in rat cortical cells for Neurite Length, Mundy Lab (AID 2284213)
Summary of the method: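 First, rat primary cortical cells were plated and, 2 h later, given test chemical as a 1/10 dilution. Finally, βIII-tubulin immunostaining enabled automated imaging of neurite length.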

[3] = CCTE_Mundy_HCI_Cortical_Synap_Neur_Matur_NeuriteLength: CCTE's Synaptogenesis and Neurite Maturation Assay in rat cortical cells for Neurite Length, Mundy Lab (AID 2284214)
Summary of the method: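 Neurite length quantified by automated high-content imaging of MAP2, synaptophysin and Hoechst staining. Rat cortical cells received chemical from DIV 7 to DIV 12 […], glial growth arrested by AraC at DIV 5; DMSO baseline.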

[4] = CCTE_Mundy_HCI_Cortical_Synap_Neur_Matur_SynapseCount: CCTE's Synaptogenesis and Neurite Maturation Assay in rat cortical cells for Synapse Count, Mundy Lab (AID 2284218)
Summary of the method: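 High-content imaging of synaptophysin puncta per MAP2-positive neuron (Hoechst nuclei) in rat cortical cells exposed DIV 7–12 after glial arrest with AraC at DIV 5; decrease relative to DMSO scored.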

[5] = CCTE_Mundy_HCI_Cortical_Synap_Neur_Matur_NeuriteCount: CCTE's Synaptogenesis and Neurite Maturation Assay in rat cortical cells for Neurite Count, Mundy Lab (AID 2284222)
Summary of the method: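 Chemical exposure runs DIV 7–12 in rat cortical cultures, glia suppressed by AraC at DIV 5; measurement is at DIV 12. Imaging-derived neurite counts are fitted against DMSO baseline.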

[6] = CCTE_Mundy_HCI_Cortical_Synap_Neur_Matur_CellBodySpotCount: CCTE's Synaptogenesis and Neurite Maturation Assay in rat cortical cells for Cell Body Spot Count, Mundy Lab (AID 2284223)
Summary of the method: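 Read-out: cell body-associated synaptophysin puncta per neuron, imaged after MAP2, synaptophysin and Hoechst staining. Rat cortical cells, AraC DIV 5, chemical dosing DIV 7, fixation DIV 12. Activity fitted in positive direction relative to DMSO baseline.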

[7] = CCTE_Mundy_HCI_hNP1_Pro_ResponderAvgInten: CCTE's Proliferation Assay in human neuroprogenitor cells, Mundy Lab (AID 2284224; active = hit-call score of the fitted dose curve at least 0.9, where 1 is the maximum;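 note: human neural progenitor cells hNP1 derived from WA09 embryonic stem cells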)
Summary of the method: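 Proliferation read as average intensity of BrdU-positive cells, imaged at 26.25 h post-dosing: chemical exposure started after 40–44 h culture, BrdU during final 4 h, paraformaldehyde fixation. Positive-direction fit relative to DMSO.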

[8] = UKN2_HCS_IMR90_cell_viability: Viability Assessment in the University of Konstanz (UKN) Leist Lab Neural Crest Cell Migration Assay in human induced IMR90 Pluripotent Stem Cells (UKN2) (AID 2284233);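 note: cells exposed to compound for 24 h after a 24 h migration phase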
Summary of the method: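 Viability read as calcein-AM fluorescence by high-content imaging, Hoechst co-stain, 30 min. Human iPSC (IMR90) neural crest cells had migrated 24 h into stopper-defined gaps before 24 h chemical exposure. Fitted bidirectionally relative to DMSO.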

[9] = CCTE_Mundy_HCI_Cortical_NOG_NeuronCount: CCTE's Neurite Outgrowth Assay in rat cortical cells for Neuron Count, Mundy Lab (AID 2284236; active = hit-call score of the fitted dose curve at least 0.9, where 1 is the maximum;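 note: neurons counted by imaging betaIII-tubulin and Hoechst stained cortical cells; cells exposed to compound for about 48 hours before fixation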)
Summary of the method: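 Read-out: neuron number by high-content imaging of betaIII-tubulin (Alexa Fluor-488) and Hoechst-labelled rat primary cortical cells.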

[10] = CCTE_Mundy_HCI_Cortical_NOG_BPCount: CCTE's Neurite Outgrowth Assay in rat cortical cells for Branch Point Count, Mundy Lab (AID 2284237)
Summary of the method: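 Measured 50.33 h after dosing, this morphology endpoint uses rat primary cortical cultures labelled for betaIII-tubulin. Branch points are quantified by high-content imaging, with DMSO as negative control and baseline.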

[11] = CCTE_Mundy_HCI_hNP1_Casp3_7: CCTE's Caspase-Glo 3/7 Assay in human neuroprogenitor cells for Apoptosis, Mundy Lab (AID 2284240)
Summary of the method: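 Luminescent caspase-3/7 readout, 26.5 h post-dose, in human neural progenitor cells from WA09 embryonic stem cells. Cells grew 40–44 h at 37 °C, 5% CO2 before chemical addition. Activity analysed as signal increase over DMSO baseline.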

[12] = IUF_NPC2a_radial_glia_migration_120hr: Leibniz Research Institute for Environmental Medicine (IUF) 120-hour Neural Progenitor Cell Migration Assay for Radial Glia Migration (NPC2a) (AID 2284298)
Summary of the method: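 Hoechst-stained nuclei imaged at 120 h; algorithm maps sphere core by densest nuclei, sets migration edge at density threshold, gives radial glia migration distance (um) per well vs DMSO. hNPC spheres (0.3 mm), PDL/laminin, DMEM/F12 3:1 + 1% N2.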

[13] = IUF_NPC2a_radial_glia_migration_72hr: Leibniz Research Institute for Environmental Medicine (IUF) 72-hour Neural Progenitor Cell Migration Assay for Radial Glia Migration (NPC2a) (AID 2284299)
Summary of the method: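 Radial glia migration (µm, sphere core edge to migration front, four directions averaged) from brightfield images at 72 h; hNPC spheres differentiating on PDL/laminin in N2 medium, compound exposure at 7 concentrations from plating.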

[14] = IUF_NPC3_neuronal_differentiation_120hr: Leibniz Research Institute for Environmental Medicine (IUF) 120-hour Neuronal Differentiation Assay (NPC3) (AID 2284301)
Summary of the method: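 hNPC spheres, PDL/laminin, DMEM/F12 3:1 + 1% N2, 37C, 5% CO2; 7 concentrations + solvent control, 5 d exposure, half-change day 3. Fix 120 h; TUBB3/Hoechst ICC, CNN neuron calling; % neurons vs nuclei, DMSO-normalized.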

[15] = IUF_NPC4_neurite_length_120hr: Leibniz Research Institute for Environmental Medicine (IUF) 120-hour Neuronal Morphology Assay for Neurite Length (NPC4) (AID 2284302)
Summary of the method: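 hNPC spheres (0.3 mm, fetal brain GW 16-19) on PDL/laminin, DMEM:F12 3:1 + 1% N2, 37C 5% CO2; 7 concs + solvent control, day 0-5, half medium change d3; fix 120 h, TUBB3 ICC, mean neurite length um vs DMSO.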

[16] = IUF_NPC5_oligodendrocyte_differentiation_120hr: Leibniz Research Institute for Environmental Medicine (IUF) 120-hour Oligodendrocyte Differentiation Assay (NPC5) (AID 2284304; active = hit-call score of the fitted dose curve at least 0.9, where 1 is the maximum;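 note: primary human fetal neural progenitor spheres plated to migrate and differentiate; share of O4-positive cells among Hoechst nuclei found by CNN image analysis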)
Summary of the method: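 hNPC spheres, fetal cortex GW 16-19; PDL/laminin, DMEM:F12 3:1 + 1% N2, 37C/5% CO2; 7 concentrations + solvent control, 5 d exposure, half-change day 3. Readout: %O4+ of Hoechst+ nuclei in migration area, CNN classification; DMSO baseline.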

[17] = IUF_NPC4_neurite_area_120hr: Leibniz Research Institute for Environmental Medicine (IUF) 120-hour Neuronal Morphology Assay for Neurite Area (NPC4) (AID 2284305; active = hit-call score of the fitted dose curve at least 0.9, where 1 is the maximum)
Summary of the method: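 hNPC spheres on PDL/laminin, N2 medium, 37C/5% CO2; dosed day 0, half-medium refresh day 3; fixed 120 h; TUBB3/Hoechst ICC, high-content imaging; neurite area = mean pixels per neuron (nuclei excluded); DMSO baseline, max 0.1%.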

[18] = IUF_NPC2-5_cytotoxicity_120hr: Cytotoxicity Assessment at 120 hours in the Leibniz Research Institute for Environmental Medicine (IUF) Neural Progenitor Cell Migration and Differentiation Assay (NPC2-5) (AID 2284307; active = hit-call score of the fitted dose curve at least 0.9, where 1 is the maximum)
Summary of the method: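 hNPC spheres on PDL/laminin, N2 medium, 37C; 7 concs + solvent control, DMSO ≤0.1%; 5-day exposure, half medium changed day 3. LDH in supernatant at 120 h, resazurin→resorufin fluorescence, gain-of-signal.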

[19] = IUF_NPC2-5_cell_number_120hr: Cell Number Assessment at 120 hours in the Leibniz Research Institute for Environmental Medicine (IUF) Neural Progenitor Cell Migration and Differentiation Assay (NPC2-5) (AID 2284308);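 note: count of Hoechst-stained nuclei in migration zone around plated human neural progenitor spheres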
Summary of the method: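 Hoechst-stained nuclei within the migration area were counted by automated high content imaging after 120 h. Single hNPC spheres differentiated on poly-D-lysine/laminin in DMEM/F12 (3:1) with 1% N2, compound present throughout, DMSO ≤0.1%.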

[20] = IUF_NPC2-5_viability_120hr: Viability Assessment at 120 hours in the Leibniz Research Institute for Environmental Medicine (IUF) Neural Progenitor Cell Migration and Differentiation Assay (NPC2-5) (AID 2284312)
Summary of the method: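 Human fetal neural progenitor spheres (0.3 mm) plated on poly-D-lysine/laminin in N2 differentiation medium, exposed 120 h with half-medium refresh at day 3. Viability by alamar blue resazurin fluorescence; 7 concentrations, DMSO max 0.1%.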

[21] = IUF_NPC1_cytotoxicity_72hr: Cytotoxicity Assessment at 72 hours in the Leibniz Research Institute for Environmental Medicine (IUF) Neural Progenitor Cell Proliferation Assay (NPC1) (AID 2284332; active = hit-call score of the fitted dose curve at least 0.9, where 1 is the maximum;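 note: rising LDH signal means more cytotoxicity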)
Summary of the method: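 Cytotoxicity by LDH membrane-integrity assay on medium supernatants, fluorescence via resazurin reduction, after 3-day single exposure of primary hNPC spheres at 37C, pH 7.2-7.6 with growth factors. Fitted upward against baseline.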

[22] = CCTE_Mundy_HCI_iCellGluta_NOG_NeuronCount: CCTE's Neurite Outgrowth Assay in iCellGluta cells for Neuron Count, Mundy Lab (AID 2284340; active = hit-call score of the fitted dose curve at least 0.9, where 1 is the maximum;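 note: cells fixed about 48 h after compound addition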)
Summary of the method: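 Neuron count read by automated high-content imaging of Hoechst 33342 and betaIII-tubulin/Alexa Fluor-488 labelling in human iPSC glutamatergic neurons. Activity fitted relative to DMSO.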

[23] = CCTE_Mundy_HCI_iCellGluta_NOG_NeuriteCount: CCTE's Neurite Outgrowth Assay in iCellGluta cells for Neurite Count, Mundy Lab (AID 2284342; active = hit-call score of the fitted dose curve at least 0.9, where 1 is the maximum;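 note: chemical exposure about 48 hours starting 2 hours after plating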)

Measured: outcome

COP(=O)(OC)SCN1C(=O)c2ccccc2C1=O
inactive: all assays above
